Measured values as given in the supplement of paper PMC11732987, “Enantioselective OTUD7B fragment discovery through chemoproteomics screening and high-throughput optimisation” (Communications Chemistry, 2025).

Legend:
Experiment in all cases: log2 ratio of Biotin-Ahx-Ub-VS probe labelling (fragment/DMSO); higher = less target engagement (more negative = stronger competition), active = hit call of the paper (q ≤ 0.05, log2 ratio ≤ -1)
Settings in all cases: compound concentration: 200 uM; treatment time: 3 h
OTUD6B = target: T1, OTUD6B (UniProt Q8N6M0)
T1 sequence (whole entry): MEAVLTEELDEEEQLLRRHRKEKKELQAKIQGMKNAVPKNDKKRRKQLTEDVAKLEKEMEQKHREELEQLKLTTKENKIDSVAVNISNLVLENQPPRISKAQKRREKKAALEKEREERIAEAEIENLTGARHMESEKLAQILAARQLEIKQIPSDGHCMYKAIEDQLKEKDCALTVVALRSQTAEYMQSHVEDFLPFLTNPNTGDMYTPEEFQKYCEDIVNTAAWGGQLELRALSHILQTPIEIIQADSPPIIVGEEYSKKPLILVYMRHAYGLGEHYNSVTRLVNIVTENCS
Summary of the method: (§1)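 Labelled DUBs were enriched with NeutrAvidin, digested with LysC and trypsin, and run by diaPASEF LC-MS/MS. The labelling used Biotin-Ahx-Ub-VS at 0.5 µM final for 1 h on HEK293T lysate (495 µg per sample) previously treated in triplicate with fragment at 200 µM or vehicle for 3 h. Values are average log2 fragment/vehicle ratios by unpaired t-test on global-median-normalised Spectronaut quantities of proteins with ≥2 unique peptides.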

OTUD7B = target: T2, OTUD7B (UniProt Q6GQQ9)
T2 sequence (whole entry): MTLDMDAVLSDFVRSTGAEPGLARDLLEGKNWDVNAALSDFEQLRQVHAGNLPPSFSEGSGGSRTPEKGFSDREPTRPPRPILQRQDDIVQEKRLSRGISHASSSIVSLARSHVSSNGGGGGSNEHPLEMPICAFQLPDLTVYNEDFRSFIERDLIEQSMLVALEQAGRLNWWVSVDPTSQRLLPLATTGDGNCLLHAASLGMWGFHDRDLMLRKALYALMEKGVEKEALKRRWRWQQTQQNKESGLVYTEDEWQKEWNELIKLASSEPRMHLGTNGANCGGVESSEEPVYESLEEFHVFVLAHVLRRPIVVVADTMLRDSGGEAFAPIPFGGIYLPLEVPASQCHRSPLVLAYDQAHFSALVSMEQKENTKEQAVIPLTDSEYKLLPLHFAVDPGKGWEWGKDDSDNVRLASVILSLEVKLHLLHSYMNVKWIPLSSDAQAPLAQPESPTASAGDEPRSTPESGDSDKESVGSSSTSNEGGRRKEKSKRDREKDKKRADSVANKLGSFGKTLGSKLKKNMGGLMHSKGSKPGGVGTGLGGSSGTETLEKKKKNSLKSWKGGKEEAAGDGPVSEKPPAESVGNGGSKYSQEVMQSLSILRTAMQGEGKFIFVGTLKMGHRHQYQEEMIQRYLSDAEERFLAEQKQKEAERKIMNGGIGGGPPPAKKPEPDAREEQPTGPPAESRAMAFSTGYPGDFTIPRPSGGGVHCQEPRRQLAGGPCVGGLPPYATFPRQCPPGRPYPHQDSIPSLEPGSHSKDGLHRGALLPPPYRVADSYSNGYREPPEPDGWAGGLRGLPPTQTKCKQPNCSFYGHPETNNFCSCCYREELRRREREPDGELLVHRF
Summary of the method: as §1

PRPF8 = PRPF8 (UniProt Q6P2Q9)
Summary of the method: as §1

PSMD7 = target: T3, PSMD7 (UniProt P51665)
T3 sequence (whole entry): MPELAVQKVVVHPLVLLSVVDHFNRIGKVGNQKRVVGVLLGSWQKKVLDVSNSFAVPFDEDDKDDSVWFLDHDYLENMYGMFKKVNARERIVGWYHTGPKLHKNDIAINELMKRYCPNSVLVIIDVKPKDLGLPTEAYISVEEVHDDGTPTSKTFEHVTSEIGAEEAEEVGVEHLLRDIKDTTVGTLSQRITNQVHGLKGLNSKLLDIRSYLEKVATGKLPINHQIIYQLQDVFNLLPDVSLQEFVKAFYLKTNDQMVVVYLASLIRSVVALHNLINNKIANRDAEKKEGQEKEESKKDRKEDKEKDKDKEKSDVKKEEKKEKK
Summary of the method: as §1

UCHL1 = UCHL1 (UniProt P09936)
Summary of the method: as §1

UCHL3 = target: T4, UCHL3 (UniProt P15374)
T4 sequence (whole entry): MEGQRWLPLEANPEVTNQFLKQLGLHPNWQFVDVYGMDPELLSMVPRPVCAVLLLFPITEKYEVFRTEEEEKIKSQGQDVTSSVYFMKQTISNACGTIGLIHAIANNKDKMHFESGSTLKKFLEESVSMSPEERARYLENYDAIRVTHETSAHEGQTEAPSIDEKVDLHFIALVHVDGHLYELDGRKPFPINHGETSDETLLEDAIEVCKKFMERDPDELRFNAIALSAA
Summary of the method: as §1

UCHL5 = target: T5, UCHL5 (UniProt Q9Y5K5)
T5 sequence (whole entry): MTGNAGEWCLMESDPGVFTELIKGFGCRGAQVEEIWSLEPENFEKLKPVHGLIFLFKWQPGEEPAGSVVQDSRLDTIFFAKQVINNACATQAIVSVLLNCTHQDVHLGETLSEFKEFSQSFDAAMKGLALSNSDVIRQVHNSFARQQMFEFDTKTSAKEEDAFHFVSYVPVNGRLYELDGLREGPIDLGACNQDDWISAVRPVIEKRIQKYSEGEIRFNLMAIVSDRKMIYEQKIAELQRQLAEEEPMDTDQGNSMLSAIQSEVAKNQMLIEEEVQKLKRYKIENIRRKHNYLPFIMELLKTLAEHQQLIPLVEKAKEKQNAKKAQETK
Summary of the method: as §1

USP10 = USP10 (UniProt Q14694)
Summary of the method: as §1

USP15 = target: T6, USP15 (UniProt Q9Y4E8)
T6 sequence (whole entry): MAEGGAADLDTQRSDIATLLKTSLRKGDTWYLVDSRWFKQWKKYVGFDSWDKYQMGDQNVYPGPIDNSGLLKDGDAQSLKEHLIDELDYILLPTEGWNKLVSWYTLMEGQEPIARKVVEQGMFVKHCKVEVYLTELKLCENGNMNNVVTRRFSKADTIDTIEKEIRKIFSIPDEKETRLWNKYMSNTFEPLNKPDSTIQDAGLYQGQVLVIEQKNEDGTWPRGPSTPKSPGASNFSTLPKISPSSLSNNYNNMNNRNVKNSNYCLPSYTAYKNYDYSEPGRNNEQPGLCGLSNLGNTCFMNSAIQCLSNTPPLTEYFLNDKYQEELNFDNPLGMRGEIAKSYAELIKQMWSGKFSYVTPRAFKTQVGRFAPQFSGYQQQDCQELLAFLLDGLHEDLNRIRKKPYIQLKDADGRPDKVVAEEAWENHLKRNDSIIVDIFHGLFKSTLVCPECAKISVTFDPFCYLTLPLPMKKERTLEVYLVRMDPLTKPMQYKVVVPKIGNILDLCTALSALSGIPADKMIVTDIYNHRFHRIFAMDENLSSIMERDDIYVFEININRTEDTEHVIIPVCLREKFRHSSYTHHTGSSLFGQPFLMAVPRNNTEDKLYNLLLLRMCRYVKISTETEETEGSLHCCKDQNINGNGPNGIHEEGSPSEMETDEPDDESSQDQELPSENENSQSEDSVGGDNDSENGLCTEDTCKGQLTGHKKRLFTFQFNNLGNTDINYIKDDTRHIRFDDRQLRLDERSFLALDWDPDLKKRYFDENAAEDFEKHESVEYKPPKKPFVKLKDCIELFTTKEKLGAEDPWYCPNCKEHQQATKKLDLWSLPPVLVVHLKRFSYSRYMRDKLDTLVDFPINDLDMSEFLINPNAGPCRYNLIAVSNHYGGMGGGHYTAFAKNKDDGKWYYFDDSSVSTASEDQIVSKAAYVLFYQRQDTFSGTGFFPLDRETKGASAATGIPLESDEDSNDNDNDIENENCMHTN
Summary of the method: as §1

Measured: log2 ratio of Biotin-Ahx-Ub-VS probe labelling

Chain of UCHL1 (P09936 whole entry, looked up): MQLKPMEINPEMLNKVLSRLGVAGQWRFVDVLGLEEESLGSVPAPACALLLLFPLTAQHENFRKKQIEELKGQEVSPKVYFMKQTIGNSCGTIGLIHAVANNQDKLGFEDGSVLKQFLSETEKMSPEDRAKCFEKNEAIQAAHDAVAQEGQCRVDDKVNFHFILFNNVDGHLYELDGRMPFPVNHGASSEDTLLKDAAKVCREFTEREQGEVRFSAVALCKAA
Chain of USP10 (Q14694 whole entry): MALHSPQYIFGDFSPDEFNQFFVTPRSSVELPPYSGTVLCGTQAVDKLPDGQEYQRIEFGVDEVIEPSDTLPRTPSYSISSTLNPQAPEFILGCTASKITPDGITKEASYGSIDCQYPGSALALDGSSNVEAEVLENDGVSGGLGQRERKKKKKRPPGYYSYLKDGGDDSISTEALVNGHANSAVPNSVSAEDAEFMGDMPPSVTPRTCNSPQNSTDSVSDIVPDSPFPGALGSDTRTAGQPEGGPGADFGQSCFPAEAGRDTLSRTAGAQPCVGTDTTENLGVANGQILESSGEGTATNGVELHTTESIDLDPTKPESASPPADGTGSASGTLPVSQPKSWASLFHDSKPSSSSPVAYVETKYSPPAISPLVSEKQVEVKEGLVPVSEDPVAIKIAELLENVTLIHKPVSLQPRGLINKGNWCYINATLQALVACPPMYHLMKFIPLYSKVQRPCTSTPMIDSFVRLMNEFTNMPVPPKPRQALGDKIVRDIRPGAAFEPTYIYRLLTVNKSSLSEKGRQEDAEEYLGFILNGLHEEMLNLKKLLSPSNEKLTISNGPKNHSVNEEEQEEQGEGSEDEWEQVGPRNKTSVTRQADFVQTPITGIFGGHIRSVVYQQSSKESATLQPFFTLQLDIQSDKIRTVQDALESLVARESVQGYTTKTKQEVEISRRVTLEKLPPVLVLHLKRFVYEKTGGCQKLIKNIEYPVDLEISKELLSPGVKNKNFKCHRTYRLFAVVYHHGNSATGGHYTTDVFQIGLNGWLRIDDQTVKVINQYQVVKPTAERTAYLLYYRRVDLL

O=C(CCl)NCCc1cccc2ccccc12
inactive: OTUD6B 0.0475 | OTUD7B -0.286 | PRPF8 0.117 | PSMD7 0.0665 | UCHL1 -0.978 | UCHL3 0.331 | UCHL5 -0.029 | USP10 -0.0479 | USP15 0.076
